# A number with no mark means an inactive call. For some assays here: Entries with a potency or affinity are not part of this list. The source made the active and inactive calls. Unless noted, how the calls were made is not given here.
# Key:
# [1] = antimalarial activity against Dd2 strain (AID 2302;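 active means growth inhibition above 50% at the single 2 µM test dose, taken to imply half-maximal potency below 2 µM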;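 further: 0% = DMSO untreated growth and 100% = chloroquine plus artemisinin killed control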); settings: P. falciparum Dd2 in RBCs, LDH growth readout, 72 h; at 2 µM; hits give high values
# [2] = human hepatoma cell viability loss – ATP luminescence, cytotoxicity control for P. falciparum antimalarial project, primary screen (AID 2303;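 active means inhibition above 50%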;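 further: 0% = DMSO wells and 100% = digitonin-killed cells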); settings: HepG2 viability, 24-48 h, at 10 µM, hits give high values
# [3] = target: L-lactate dehydrogenase (Plasmodium falciparum (isolate CDC / Honduras)) (UniProt Q27743); test: PfLDH activity inhibition – cell lysate, 3D7 strain, counter-screen for P. falciparum growth inhibition project (AID 2304);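 further: 0% = vehicle and 100% = reference inhibitor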; settings: P. falciparum 3D7 crude extract, LDH APAD/NBT absorbance; at 2 µM; hits give high values
# [4] = inhibition of 3D7 malaria parasite growth – strain 3D7 (AID 2306);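 further: 0% = DMSO wells and 100% = chloroquine plus artemisinin control wells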; settings: P. falciparum 3D7 erythrocytic growth, LDH absorbance, 72 h; at 2 µM; hits give high values
# [5] = target: Calcium-dependent protein kinase 1 (Plasmodium falciparum (isolate 3D7)) (UniProt P62344); test: PfCDPK1 kinase inhibitors, biochemical, TCAMS library (AID 1159585; cut-off not given, nearly all actives have IC50 up to about 0.98 µM;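 further: inhibitors leave more ATP so luminescence rises with inhibition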); settings: recombinant PfCDPK1, Kinase-Glo ATP depletion luminescence
# [6] = target: Plasmodium falciparum protein kinase 6 (PK6, PF3D7_1337100) (UniProt Q8IDW1); test: PfPK6 kinase inhibitors, biochemical, TCAMS library (AID 1159586); settings: recombinant PfPK6, Kinase-Glo ATP depletion luminescence
# [7] = target: Protein kinase 7 (PK7), Plasmodium falciparum 3D7 (PF3D7_0213400) (UniProt Q7YTF7); test: inhibition of Plasmodium PK7 catalytic activity – biochemical, TCAMS antimalarial set, Kinase-Glo luminescence (AID 1159587); settings: recombinant PfPK7, Kinase-Glo ATP depletion luminescence
# [8] = target: Calcium-dependent protein kinase 4 (Plasmodium falciparum (isolate 3D7)) (UniProt Q8IBS5); test: PfCDPK4 kinase inhibitors, biochemical, TCAMS library (AID 1159588; cut-off not given, nearly all actives have IC50 up to about 0.91 µM); settings: recombinant PfCDPK4, Kinase-Glo ATP depletion luminescence
# Sequence of Calcium-dependent protein kinase 4 (Plasmodium falciparum (isolate 3D7)) (Q8IBS5 whole entry, looked up): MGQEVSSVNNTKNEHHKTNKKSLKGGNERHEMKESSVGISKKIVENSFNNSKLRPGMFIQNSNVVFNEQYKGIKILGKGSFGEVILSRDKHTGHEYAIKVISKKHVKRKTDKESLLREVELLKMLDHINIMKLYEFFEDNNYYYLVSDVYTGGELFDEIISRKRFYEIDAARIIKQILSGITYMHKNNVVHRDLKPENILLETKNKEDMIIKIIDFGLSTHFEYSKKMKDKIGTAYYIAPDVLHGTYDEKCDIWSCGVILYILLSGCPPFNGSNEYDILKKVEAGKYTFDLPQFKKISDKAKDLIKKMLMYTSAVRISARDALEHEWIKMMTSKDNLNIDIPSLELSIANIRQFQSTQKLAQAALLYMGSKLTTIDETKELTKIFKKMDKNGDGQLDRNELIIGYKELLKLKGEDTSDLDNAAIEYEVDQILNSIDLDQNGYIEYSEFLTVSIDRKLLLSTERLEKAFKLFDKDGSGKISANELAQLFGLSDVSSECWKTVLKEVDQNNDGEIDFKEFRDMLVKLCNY
# Sequence of Plasmodium falciparum protein kinase 6 (PK6, PF3D7_1337100) (Q8IDW1 1-305): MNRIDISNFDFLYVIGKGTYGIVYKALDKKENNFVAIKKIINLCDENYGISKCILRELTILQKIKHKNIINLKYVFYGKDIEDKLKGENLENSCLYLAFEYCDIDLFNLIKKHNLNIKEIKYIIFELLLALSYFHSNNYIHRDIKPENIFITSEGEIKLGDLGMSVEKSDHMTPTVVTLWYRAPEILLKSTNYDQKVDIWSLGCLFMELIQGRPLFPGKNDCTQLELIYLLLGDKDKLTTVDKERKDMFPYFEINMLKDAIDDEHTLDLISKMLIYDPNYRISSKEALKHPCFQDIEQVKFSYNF
# Sequence of Protein kinase 7 (PK7), Plasmodium falciparum 3D7 (PF3D7_0213400) (Q7YTF7 1-343): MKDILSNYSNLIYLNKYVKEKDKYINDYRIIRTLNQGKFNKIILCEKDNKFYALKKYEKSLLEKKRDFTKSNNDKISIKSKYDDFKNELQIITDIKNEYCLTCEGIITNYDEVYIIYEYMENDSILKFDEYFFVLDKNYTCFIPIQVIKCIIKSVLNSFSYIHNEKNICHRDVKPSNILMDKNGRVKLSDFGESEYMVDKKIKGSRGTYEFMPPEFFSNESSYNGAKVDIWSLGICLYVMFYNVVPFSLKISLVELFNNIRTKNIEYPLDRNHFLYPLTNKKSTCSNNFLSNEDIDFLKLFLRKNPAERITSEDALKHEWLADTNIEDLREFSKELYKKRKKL
# Sequence of Calcium-dependent protein kinase 1 (Plasmodium falciparum (isolate 3D7)) (P62344 whole entry, looked up): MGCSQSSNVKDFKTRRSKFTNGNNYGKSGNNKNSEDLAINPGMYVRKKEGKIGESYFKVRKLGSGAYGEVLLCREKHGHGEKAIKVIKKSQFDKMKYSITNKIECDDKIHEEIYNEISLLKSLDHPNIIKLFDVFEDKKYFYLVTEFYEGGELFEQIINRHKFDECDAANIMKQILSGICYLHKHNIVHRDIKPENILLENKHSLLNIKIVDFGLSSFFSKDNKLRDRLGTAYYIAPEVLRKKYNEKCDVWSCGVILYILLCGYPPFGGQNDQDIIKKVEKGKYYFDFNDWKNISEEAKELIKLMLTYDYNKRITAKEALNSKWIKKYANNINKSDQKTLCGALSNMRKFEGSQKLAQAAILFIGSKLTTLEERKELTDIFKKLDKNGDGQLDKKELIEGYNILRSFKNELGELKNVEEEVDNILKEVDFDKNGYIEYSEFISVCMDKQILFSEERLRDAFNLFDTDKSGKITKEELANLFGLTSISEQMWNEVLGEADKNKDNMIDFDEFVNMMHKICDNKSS
# Sequence of L-lactate dehydrogenase (Plasmodium falciparum (isolate CDC / Honduras)) (Q27743 whole entry, looked up): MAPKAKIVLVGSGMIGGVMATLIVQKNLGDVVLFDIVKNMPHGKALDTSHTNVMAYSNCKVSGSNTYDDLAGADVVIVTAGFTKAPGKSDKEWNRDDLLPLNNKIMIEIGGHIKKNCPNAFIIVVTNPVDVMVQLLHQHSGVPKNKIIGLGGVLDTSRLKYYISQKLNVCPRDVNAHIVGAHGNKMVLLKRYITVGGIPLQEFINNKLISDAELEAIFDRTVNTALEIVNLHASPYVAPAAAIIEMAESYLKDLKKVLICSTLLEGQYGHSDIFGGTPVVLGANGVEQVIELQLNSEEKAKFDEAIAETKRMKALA
Compound,growth inhibition [1],inhibition [2],inhibition [3] [%],growth inhibition [4],outcome [5],outcome [6],outcome [7],outcome [8]
NC(N)=NC(=O)Nc1cc(Cl)c(Cl)c(Cl)c1,100% (active),-2%,6,101% (active),inactive,inactive,inactive,inactive
CCCC(=O)Nc1ccc(Nc2nc(C)cc(N3CCCC3)n2)cc1,46%,31%,4,100% (active),inactive,inactive,inactive,inactive
O=C(/C=C/c1cccc2ccccc12)NCCCCCN1CCC(c2c[nH]c3ccccc23)CC1,6%,55% (active),-1,92% (active),inactive,inactive,inactive,inactive
COc1ccc(-c2cccc(NC(=O)c3cccc(C#N)c3)c2)cc1CN1CCCC1,32%,28%,-4,98% (active),inactive,inactive,inactive,inactive
Cc1ccc(Oc2c(-c3ccccc3CN3CCCC3CN(C)C)cnn(C)c2=O)cn1 (stereo not given),9%,-1%,-4,88% (active),inactive,inactive,inactive,inactive
COc1ccc(CCN(C)CCCOc2ccc(NC(=O)c3cccc4c(=O)c5ccccc5[nH]c34)cc2)cc1OC,45%,80% (active),1,94% (active),inactive,inactive,inactive,inactive
COc1ccc(NC(=O)[C@H](Cc2ccccc2)Nc2cc(C)nc(NCCc3ccccc3OC)n2)cc1,83% (active),10%,3,100% (active),inactive,inactive,inactive,inactive
O=C(Nc1ccc(C(F)(F)F)cc1)NC1CCN(CCCCCNC(=O)[C@@H]2C[C@H]2c2ccc(Cl)c(Cl)c2)CC1,45%,41%,-7,101% (active),inactive,inactive,inactive,inactive
COc1cccc(C(=O)NCCc2cccc(Cl)c2)c1OCc1ccccc1,-1%,-1%,1,85% (active),inactive,inactive,inactive,inactive
CCCCc1cc(NCc2ccncc2)nc(Nc2ccc(C)cc2)n1,59% (active),7%,-4,101% (active),inactive,inactive,inactive,inactive
COc1cccc(C(NC(=O)c2ccccc2)c2ccc3cccnc3c2O)c1 (stereo not given),41%,52% (active),2,89% (active),inactive,inactive,inactive,inactive
O=[N+]([O-])c1cccc(CNCC2CCN(CC3CCCCC3)CC2)c1,14%,11%,2,90% (active),inactive,inactive,inactive,inactive
COc1ccc(-c2cccc(NC(=O)c3cccc(Cl)c3)c2)cc1CN(C)CCN(C)C,73% (active),32%,4,101% (active),inactive,inactive,inactive,inactive
Cc1nnc2c(NC(=O)/C=C/c3ccc(OC(F)(F)F)cc3)cc3cc(Cl)ccc3n12,99% (active),19%,4,94% (active),inactive,inactive,inactive,inactive
CS(=O)(=O)NCCCNCc1cccc(-c2cccc(-c3nc4ccc(F)cc4[nH]3)c2)c1,5%,4%,-13,100% (active),inactive,inactive,inactive,inactive
Cc1cc(N)nc2ccc(-c3cccc(CN)c3)cc12,59% (active),2%,-8,101% (active),inactive,inactive,inactive,inactive
Cc1cc2nc(-c3ccc(C(=O)NCc4ccc(C(C)(C)C)cc4)cc3)[nH]c2cc1C,59% (active),3%,-3,101% (active),inactive,inactive,inactive,inactive
Cc1cccc(Nc2nc(N)c3ccccc3n2)c1,49%,1%,3,99% (active),inactive,inactive,inactive,inactive
O=S(=O)(Nc1ccc(CCN2CCC(N3CCCCC3)CC2)cc1)c1ccc2ccccc2c1,80% (active),44%,-2,101% (active),inactive,inactive,inactive,inactive
COc1cc(C(=O)Nc2nc3ccccc3[nH]2)ccc1OCC(=O)Nc1cccc(C(F)(F)F)c1,33%,33%,-8,100% (active),inactive,inactive,inactive,inactive

Compound,growth inhibition [1],inhibition [2],inhibition [3] [%],growth inhibition [4],outcome [5],outcome [6],outcome [7],outcome [8]
COC(=O)Cc1ccc(N)c2ccccc12,-1%,2%,-1,98% (active),inactive,inactive,inactive,inactive
CCc1ccc(O)c(-c2cc(C(=O)Nc3ccc(OC)c(Cl)c3)[nH]n2)c1,97% (active),15%,-1,93% (active),inactive,inactive,inactive,inactive
COCCNCc1ncsc1-c1ccc2c(Nc3cc(O)ccc3C)ccnc2c1,40%,9%,6,101% (active),inactive,inactive,inactive,inactive
CN(C)Cc1ccc(-c2cccc(Nc3nccc(NCC(O)c4ccccc4)n3)c2)cc1 (stereo not given),100% (active),74% (active),-1,102% (active),inactive,inactive,inactive,inactive
O=C(Nc1cccc(-c2ccc(-c3nc4ccc(C(F)(F)F)cc4[nH]3)cc2)c1)Nc1ccc(Cl)c(Cl)c1,51% (active),93% (active),-2,100% (active),inactive,inactive,inactive,inactive
Cc1cccc2[nH]c(-c3cccc(-c4cccc(NC(=O)c5cccnc5Cl)c4)c3)nc12,32%,-1%,0,97% (active),inactive,inactive,inactive,inactive
CC(=O)Nc1cccc(C(=O)Nc2nc3ccc(-c4cc(=O)[nH]c(Nc5ccccc5Cl)n4)cc3[nH]2)c1,62% (active),-2%,6,99% (active),inactive,inactive,inactive,inactive
Cc1cc(Nc2ccc3c(c2)CCC3)n2ncnc2n1,48%,4%,-2,86% (active),inactive,inactive,inactive,inactive
Cc1cc(N2CCCC2)nc(Nc2ccc(NC(=O)c3cccc(F)c3)cc2)n1,28%,39%,-3,97% (active),inactive,inactive,inactive,inactive
O=C(N[C@H]1CCN(Cc2ccc(OCCCN3CCCCC3)cc2)C1)c1ccc2ccccc2c1,32%,8%,5,97% (active),inactive,inactive,inactive,inactive
C[C@H](Nc1c(Nc2ccc3[nH]ccc3c2)c(=O)c1=O)C1CCCCC1,11%,7%,6,96% (active),inactive,inactive,inactive,inactive
CN(C)c1ccc(C=C2SC(=Nc3ccccc3)N(c3ccccc3)C2=O)cc1[N+](=O)[O-],82% (active),9%,7,96% (active),inactive,inactive,inactive,inactive
COc1ccc(N2CCN(CCCCNC(=O)c3ccc(NC(=O)c4ccc(Cl)cc4)cc3)CC2)c(OC)c1,22%,25%,6,97% (active),inactive,inactive,inactive,inactive
O=C(Nc1ccc(Cl)cc1Cl)NC1CCN(CCCCCNC(=O)[C@@H]2C[C@H]2c2ccc(Cl)c(Cl)c2)CC1,30%,67% (active),0,100% (active),inactive,inactive,inactive,inactive
CCOc1cc(C(=O)Nc2cccnc2)ccc1-c1nc2cc(Cl)c(Cl)cc2[nH]1,70% (active),9%,0,100% (active),inactive,inactive,inactive,inactive
COc1ccc(NC(=O)c2ccc(C=Cc3ccc(C(F)(F)F)cc3)cc2)cc1N1CCN(C)CC1,47%,46%,-6,99% (active),inactive,inactive,inactive,inactive
COc1ccc(-c2cccc(NC(=O)c3ccc(C#N)cc3)c2)cc1CN1CCCN(C)CC1,89% (active),22%,-3,101% (active),inactive,inactive,inactive,inactive
Cc1ccc(-c2cc(C(=O)Nc3ccc(S(=O)(=O)N(C)Cc4ccccc4)cc3)[nH]n2)c(O)c1,67% (active),34%,-1,99% (active),inactive,inactive,inactive,inactive
Cc1ccccc1-c1cc(=O)c2cc(NC(=O)c3cccs3)ccc2o1,95% (active),22%,-4,96% (active),inactive,inactive,inactive,inactive
COc1cc(NC(=O)Nc2cc(C)nc3ccccc23)cc(OC)c1,57% (active),5%,-4,104% (active),inactive,inactive,inactive,inactive

# Source: PubChem BioAssay
